# Bioassay records from PubChem.
# Sfp PPTase inh = inhibitors of Bacillus subtilis Sfp phosphopantetheinyl transferase | 3.5% of 310,000 active | Biochemical Sfp PPTase activity, qHTS | AID 1490 | Potency, µM, inactives show largest response in the series, negative = inhibition, actives largely listed as inhibitors;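 note: the enzyme is Sfp with the accession as filed and its product quenches rhodamine fluorescence; 0% = enzyme reaction without inhibitor and -100% = no enzyme wells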
#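 After 15 min at room temperature with compound, 15 nM Sfp received 5 uM rhodamine-CoA plus 12.5 uM BHQ-2-ybbR (50 mM Hepes pH 7.6, 10 mM MgCl2). Rate came from the fluorescence difference over 30 min, ex 525/em 598 nm.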
# BAZ2B inh = BAZ2B (human) inhibition | Q9UIF8 | AlphaScreen BAZ2B-H3K14Ac peptide displacement | Potency, µM (series often up to 114 µM), for inactives: at the top dose activity change, negative = inhibition, most hits filed as inhibitors | 4.4% of 360,000 active | AID 504333; note: % is set by controls: 0 for no effect and ±100 for the full control effect; nearly all actives have a fitted effect of over 60% in size
#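 Complex of BAZ2B and biotin-H3K14Ac (50 nM apiece) forms over 30 min at RT, then faces library compounds up to 110 uM for another 30 min; AlphaScreen beads added, 20 min dark incubation, luminescence read.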
# PLK1 PBD inh = inhibitors of human PLK1 polo-box domain binding | Plk1 PBD binding of FITC phosphopeptide, fluorescence polarization | 2.8% of 360,000 active | Potency, µM, for the others: max response, negative = inhibition, most hits filed as inhibitors | P53350; note: series mostly up to about 57 µM; % is set by controls: 0 for no effect and ±100 for the full control effect; nearly all actives have a fitted effect of over 65% in size
# HP1b binding inh = blocks HP1-beta chromodomain binding to methylated histone tails. P83916. AlphaScreen HP1-beta / biotin-H3K9me3 peptide binding. 0.56% of 390,000 active. Potency, µM (titrated, usually from 114 µM), inactives show top-dose activity change, negative = inhibition, hits mostly inhibitors; note: nearly all actives have a fitted effect of over 70% in size
# Target sequence (P83916 whole entry, looked up): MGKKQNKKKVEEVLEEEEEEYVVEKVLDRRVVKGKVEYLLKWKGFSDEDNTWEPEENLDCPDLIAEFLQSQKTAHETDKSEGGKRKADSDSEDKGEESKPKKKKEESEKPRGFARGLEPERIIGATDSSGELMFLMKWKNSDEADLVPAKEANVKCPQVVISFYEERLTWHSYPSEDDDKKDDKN
#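 Compound inhibition of the preformed complex between 50 nM HP1-beta and 50 nM biotinylated H3K9me3 peptide was read by AlphaScreen. Buffer was PBS pH 7.4 with 0.01% Tween-20. Incubations ran 30 min at room temperature, with 10 ug/mL donor/acceptor beads.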
# G9a block = inhibitors of human histone lysine methyltransferase G9a; Q96KQ7; G9a H3K9 monomethylation, AlphaScreen, 2 h; 8.8% of 350,000 active; Potency, µM (highest dose often 102 µM), for inactives: at the top dose activity, negative = inhibition, actives largely listed as inhibitors; note: % is set by controls: 0 for no effect and ±100 for the full control effect; nearly all actives have a fitted effect of over 75% in size
# Target sequence (Q96KQ7 913-1193 limits assumed): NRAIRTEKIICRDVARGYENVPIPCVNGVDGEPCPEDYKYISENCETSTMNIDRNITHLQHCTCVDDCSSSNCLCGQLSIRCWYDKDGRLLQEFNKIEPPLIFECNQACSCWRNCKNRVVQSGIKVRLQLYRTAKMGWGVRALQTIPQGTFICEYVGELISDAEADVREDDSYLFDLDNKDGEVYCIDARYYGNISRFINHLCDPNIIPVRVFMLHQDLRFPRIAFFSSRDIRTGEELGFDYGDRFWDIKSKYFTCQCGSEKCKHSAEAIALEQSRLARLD
#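 G9a (20 nM) was preincubated 15 min with compound, then reacted 2 h at room temperature with 500 nM biotin-H3K9 peptide and 20 µM SAM. Monomethyl-H3K9 detected by AlphaScreen using anti-H3K9me1 antibody.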
# JMJD2A Tudor = blocks the human JMJD2A Tudor domain | O75164 | AlphaScreen JMJD2A-Tudor / H3K4me3 peptide binding | Potency, µM (series often up to 114 µM), inactives show at the highest dose activity change, negative = inhibition, hits mostly inhibitors | 4.4% of 390,000 active | AID 504339; note: % is set by controls: 0 for no effect and ±100 for the full control effect; nearly all actives have a fitted effect of over 50% in size
# Active calls of the source: *; u = inconclusive; x = not tested or not shown; [ ] = dose if it differs, or a comment. In the library only some 12% were active in any assay of this set; here they are far more common. Calls come from the whole dose curve; as a rule, active = well fitted curve in the direction sought with a large enough effect; inconclusive = small, poorly fitted or top-dose-only effect, or another doubt; inactive = no such curve, though single readings can be large; an effect the other way counts as inactive or inconclusive. Potency is the fitted concentration of half-maximal effect.
SMILES,Sfp PPTase inh,BAZ2B inh,PLK1 PBD inh,HP1b binding inh,G9a block,JMJD2A Tudor
O=C(N/N=C/c1cccc2cccnc12)c1ccccc1O,16.5%,7.08µM*,2.4%,38.8%,41.0%,7.94µM*
COc1ccccc1C(NC(=O)C1CCN(CCc2ccc(Br)cc2)CC1)c1ccccn1 (centres undefined),x,x,0.7%,x,x,x
NOCc1ccccc1,-13.5%,x,x,x,x,x
CCN(CC)c1ccc(NC(=O)C(Cc2ccccc2)NS(=O)(=O)c2ccc(Br)s2)c(C)c1 (centres undefined),x,-14.5%,x,1.6%,u,u
O=C(CSc1nc2ccccc2n1CCc1ccccc1)NC1CCS(=O)(=O)C1 (centres undefined),u,-4.7%,-3.6%,42.4%,2µM*,-7.0%
CN1CCN(CCCNC(=O)c2ccc(/C=C3\Sc4ccccc4N(Cc4ccc(F)cc4)C3=O)cc2)CC1,44.7µM*,u,-0.6%,-15.0%,u,u
C[n+]1c(/C=C/c2ccc(O)cc2)ccc2ccccc21,-3.7%,-32.5%,32.0%,u,17.8µM*,-25.1%
CN(C)S(=O)(=O)c1cccc(NC(=O)COC(=O)c2cccc(S(=O)(=O)N3CCc4ccccc4C3)c2)c1,10.2%,u,4.5%,27.8%,1.58µM*,-20.9%
O=C(NC(=S)Nc1cccc2c(O)cccc12)c1ccco1,50.1µM*,u,23.8µM*,u,x,u
Cc1ccccc1C=O,x,-3.3%,-1.7%,46.0%,-5.1%[0.501 µM],-0.7%
O=C(CCC(=O)N1CCN(c2ccc(O)cc2)CC1)c1cccs1,25.1µM*,-29.5%,4.1%,-17.6%,12.6µM*,-10.9%
CCC1C(=O)N=C(SCC(=O)Nc2ccc(Br)cn2)NC1=O (centres undefined),4.4%,-18.8%,26.7µM*,21.1%,u,u
CC(=O)Oc1ccc(-n2c(=O)c3ccccc3c3ccccc3c2=O)cc1,20.1%,-22.6%,-6.6%,-0.5%,-33.9%,-10.6%
CC(=O)NNc1nc(-c2ccc(C)cc2)cs1,39.8µM*,-19.1%,-11.8%,15.5%,31.6µM*,-11.3%[11.4 µM]
O=C(N/N=C/c1cc([N+](=O)[O-])ccc1O)c1ccc(COc2ccc3c(c2)CCC3)o1,12.1%,44.7µM*,u,u,x,u
O=C(CN1C(=O)c2cccc3cccc1c23)Nc1ccc(S(=O)(=O)N2CCOCC2)cc1,7.5%,20.1%,-10.2%,60.5%,18.6%[59 µM],-13.9%
O=c1[nH]c2cc3c(cc2cc1C(c1nnnn1Cc1ccccc1)N1CCCCCC1)OCCO3 (centres undefined),-22.2%,9.3%,-0.1%,25.8%,14.1µM*,-5.4%
Cc1cc(=O)[nH]c(N2CCCC2)n1,12.7%,-33.4%,-7.1%,25.3%,17.0%[59 µM],-7.2%
Cc1nnc(NC(=O)C2COc3ccccc3O2)s1 (centres undefined),18.4%,-1.3%,21.2µM*,-3.9%,20.1%,-21.3%[57.1 µM]
N#C/C(=C\c1ccc(N2CCCC2)c([N+](=O)[O-])c1)c1nc2ccccc2[nH]1,-35.6%,u,-0.2%,16.3%,x,-1.1%
Cc1ccc(CS(=O)(=O)c2cn(CC(=O)N(C)c3ccccc3)c3ccccc23)cc1,x,-21.5%,x,5.6%,-8.1%[59 µM],-26.7%
Cc1ccccc1OCC(=O)OCC(=O)Nc1ccc(Cl)cn1,x,2.8%,-11.9%,30.6%,-3.7%[2.33 µM],-13.9%
Cc1ccc(S(=O)(=O)/N=C(/c2ccccc2)N(C)c2ccc(O)cc2)cc1,9.2%,4.2%,-2.7%,26.3%,-2.4%,-18.4%
CCCc1n[nH]c(=S)n1Cc1ccco1,u,5.7%,-21.0%,30.4%,u,5.01µM*
COc1ccc2c(=O)c3c(=O)n(Cc4ccco4)c(-c4cc(OC)c(OC)c(OC)c4)nc3oc2c1,u,-5.3%,-13.4%,22.8%,u,-19.8%
SMILES,Sfp PPTase inh,BAZ2B inh,PLK1 PBD inh,HP1b binding inh,G9a block,JMJD2A Tudor
Cc1cc(SCNC(=O)c2ccccc2)nc(C(C)C)n1,u,-6.8%,23.8µM*,30.2%,31.6µM*,9.2%
CCc1ccc(OCC(=O)Nc2cc3oc4ccccc4c3cc2OC)c(Br)c1,x,3.5%,x,29.5%,8.4%[59 µM],-14.4%
COC(=O)c1c(NC(=O)CCCOc2ccc(C(C)(C)C)cc2)sc2c1CCC(C)C2 (centres undefined),x,2.5%,x,20.8%,4.7%[59 µM],-13.4%
COc1ccc(-n2c(=O)c3c4c(sc3n(Cc3ccccc3)c2=O)CN(C(C)=O)CC4)cc1OC,x,-0.4%,x,7.4%,-2.1%[59 µM],-29.5%
O=c1c2oc3ccccc3c2n(Cc2ccc(Cl)cc2)c(=O)n1Cc1ccc2c(c1)OCO2,x,-14.0%,x,19.6%,-8.7%[59 µM],-13.9%
CN(C)CCCNC(=O)N1c2ccccc2Sc2ccccc21,10.2%,-0.1%,-17.7%,21.4%,-10.4%,-13.0%
O=C(c1ccc(Br)cc1)c1cc2ccc(O)cc2oc1=O,u,-38.7%,10.6µM*,-2.1%,70.8µM*,u
O=C(Nc1ccc(-c2nc3ccccc3[nH]2)cc1)c1ccccc1NS(=O)(=O)c1ccc(F)cc1,8.7%,-5.1%,26.7µM*,28.0%,15.6%[59 µM],-20.0%
CCCCCCCC1=CC2=CC(=O)C(C)(OC(C)=O)C(=O)C2=CN1CCc1ccccc1 (centres undefined),-5.5%,u,x,x,39.8µM*,x
CCOC(=O)c1ccc(NC(=O)CCCc2nc(-c3cc(OC)c(OC)c(OC)c3)no2)cc1,x,-2.6%,x,5.5%,4.6%[59 µM],-16.0%
CCOc1ccc(CNC(=O)C(CC)n2nc(C)n3c(cc4occc43)c2=O)cc1OC (centres undefined),10.5%,-5.7%,4.5%,31.4%,50.1µM*,-6.5%
Cc1csc(Nc2ccc(Cl)cc2)n1,11.7%,u,-10.6%,3.8%,44.7µM*,-16.1%
COc1cc(C2NC(=O)C(C#N)=C(S)N2c2ccccc2)ccc1OC(C)C (centres undefined),39.8µM*,5.2%,-22.7%,34.7%,u,-13.4%
Cc1ccc(CNC(=O)c2ccc3c(=O)n(CC4CCCO4)c(=S)[nH]c3c2)cc1 (centres undefined),0.4%,3.4%,-5.7%,24.6%,2.2%[59 µM],-9.6%
COc1ccc(Cc2n[nH]c(=S)n2NC(=O)Nc2ccc(Cl)c(Cl)c2)cc1,-18.2%,-16.7%,-10.6%,43.4%,u,-25.9%
CCc1ccc(-n2c(CCC(=O)O)ccc2-c2ccc(F)cc2)cc1,x,u,x,u,10µM*,u
O=C(Nc1ccc(F)cc1)c1cccc(N2C(=O)C3C4CCC(C4)C3C2=O)c1 (centres undefined),1.8%,-1.4%,-3.0%,27.1%,3.16µM*,17.9%
CC1(C)CC(=S)Nc2ccccc2S1,28.2µM*,-7.3%,26.7µM*,u,7.94µM*,-32.3%
Cc1cc(C)c2c(n1)SCCN2C(=O)Nc1ccc(C(=O)Nc2cc(Cl)ccc2C)cc1,x,3.1%,x,39.8%,u,-2.1%
